A selection: hits, their analogues and other compounds. The true share with any hit is near 19%.
TDP1 block: TDP1 (human) enzyme inhibition; recombinant TDP1, AlphaScreen DNA substrate cleavage; 350,000 compounds, 0.28% hits; Q9NUW8; Potency, µM (highest dose often 130 µM), for the others: at the top dose activity change, negative = inhibition, usual class: inhibitors; also: nearly all actives have a fitted effect of over 40% in size
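Tdp1 1 nM final; 15 min RT w/ cpd; substrate 15 nM, 5 min; beads 10 ug/ml, 10 min; AlphaScreen read. Neg ctrl: no enzyme.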
RORg inh: blocks mouse ROR gamma transcriptional activity | Drosophila S2 Gal4-RORgamma UAS-luciferase reporter, 20 h | 310,000 compounds, 5.4% hits | Potency, µM (top dose mostly 53.6 µM), for inactives: top-dose activity change, negative = inhibition, hits mostly inhibitors | AID 2551 | P51450; also: nearly all actives have a fitted effect of over 60% in size
Target sequence (P51450 whole entry, looked up, the tested form may be a part): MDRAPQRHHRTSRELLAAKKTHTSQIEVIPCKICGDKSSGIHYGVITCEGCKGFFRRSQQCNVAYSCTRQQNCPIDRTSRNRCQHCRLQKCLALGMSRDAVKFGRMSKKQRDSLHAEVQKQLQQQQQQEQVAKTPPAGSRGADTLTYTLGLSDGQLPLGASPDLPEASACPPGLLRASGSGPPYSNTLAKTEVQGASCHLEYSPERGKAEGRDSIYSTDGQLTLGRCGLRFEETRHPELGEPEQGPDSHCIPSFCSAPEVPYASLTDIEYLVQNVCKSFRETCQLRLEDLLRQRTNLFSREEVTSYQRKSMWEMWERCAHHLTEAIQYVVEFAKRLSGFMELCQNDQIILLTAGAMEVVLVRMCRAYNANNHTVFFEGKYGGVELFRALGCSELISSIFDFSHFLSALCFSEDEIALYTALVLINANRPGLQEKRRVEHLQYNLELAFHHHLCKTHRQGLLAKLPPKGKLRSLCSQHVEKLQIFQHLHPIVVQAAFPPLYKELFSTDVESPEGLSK
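A Gal4/UAS one-hybrid system in insect cells: metallothionein-promoter Gal4–ROR gamma fusion plus Photinus luciferase reporter. Copper sulfate 700 uM final, 20 hr ambient incubation, luminescent detection after 10 min with reagent.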
Gal4-VP16 FLuc: counter-screen for ROR gamma inhibitors: Gal4-VP16 reporter; Drosophila S2 Gal4-VP16 UAS-luciferase, luminescence, 20 h; 310,000 compounds, 3.5% hits; Potency, µM (highest dose often 53.6 µM), without a hit: at the highest dose activity, negative = inhibition, usual class: inhibitors;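 also: Gal4-VP16 expression switched on by copper sulfate through the metallothionein promoter; nearly all actives have a fitted effect of over 50% in size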
DT40 TDP1 no CPT: qHTS for Inhibitors of human tyrosyl-DNA phosphodiesterase 1 (TDP1): qHTS in cells in absence of CPT; Potency, µM (highest dose often 46.2 µM), for inactives: at the highest dose activity change, negative = growth inhibition, actives largely listed as inhibitors; AID 686978, 2013; 420,000 compounds, 15% hits; DT40 Tdp1-/- hTDP1 cells, no CPT, ATP luminescence, 48 h; also: nearly all actives have a fitted effect of over 55% in size
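DT40 Tdp1-/-;hTDP1 cells, no CPT (DMSO vehicle only), 400 cells/well; compounds pin-transferred; ≥48 hr, 37 °C; CellTiter-Glo 30 min RT dark, luminescence read.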
TDP1 cell CPT: growth inhibition of DT40 Tdp1-/-;hTDP1 cells with camptothecin (screen for TDP1 inhibitors). 420,000 compounds, 12% hits. chicken DT40 Tdp1-/-;hTDP1 cells + 20 nM CPT, ATP luminescence, 48 h. AID 686979. Potency, µM (series often up to 46.2 µM), for inactives: at the top dose activity change, negative = growth inhibition, most hits filed as inhibitors; also: nearly all actives have a fitted effect of over 55% in size
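Chicken DT40 Tdp1-/- cells complemented with human TDP1, 400 cells/well, exposed to compounds plus 20 nM camptothecin for at least 48 h at 37 C; viability read as ATP content by CellTiter-Glo luminescence.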
The depositor's hits bear a star; ? = inconclusive; . = no result shown; [ ] = another dose, or the depositor's remark. Calls follow the shape of the dose curve; as a rule, active = well fitted curve in the direction sought with a large enough effect; inconclusive = small, poorly fitted or top-dose-only effect, or another doubt; inactive = no such curve, though single readings can be large; an effect the other way counts as inactive or inconclusive. % is scaled to controls: 0 for no effect and ±100 for the full control effect; potency is read from the fitted curve at half-maximal effect.

SMILES	TDP1 block	RORg inh	Gal4-VP16 FLuc	DT40 TDP1 no CPT	TDP1 cell CPT
Cc1cc(C)n(CCC(=O)N/N=C/c2ccc(O)cc2)n1	-3%	5%	0%	-12%	-14%
O=C(NCCc1c[nH]c2ccccc12)C(=O)NCC1OCCCN1S(=O)(=O)c1ccccc1 (configuration not stated)	5%	21%	-1%	16µM*	-79%
Cc1ccc2nc(N3CCN(c4cccc(C)c4C)CC3)c3nncn3c2c1	-4%[12.3 µM]	.	.	-9%	-25%
CNC1CCCN(c2c(F)cc3c(=O)c(C(=O)O)cn(C4CC4)c3c2OC)C1 (configuration not stated)	.	4%	-9%	-21%	-16%
O=C1OC(CN2CCOCC2)CN1/N=C/c1ccc([N+](=O)[O-])o1 (configuration not stated)	.	.	.	-25%[21.1 µM]	-25%[21.1 µM]
Cc1nn(Cc2ccc(Cl)cc2Cl)c(C)c1NC(=O)c1nn(C)cc1Cl	5%	4%	-1%	9.2µM*	8.2µM*
COc1ccc(CNC(=O)CC2N=C3c4ccccc4N=C(SCC(=O)Nc4ccc(N(C)C)cc4)N3C2=O)cc1 (configuration not stated)	5%	.	.	?	-6%
COc1ccccc1-c1cc2c(c(OC)c1)OCCN(C(=O)Cn1nc(-c3ccccc3)c3ccccc3c1=O)C2	.	.	.	-23%	23%[9.04 µM]
Cc1ccc(C(=O)N/N=C/c2nc3ccccc3n2C)cc1	-9%	11µM*	-11%	18µM*	?
Cc1ccc(NC(=O)CC(C)CC(=O)NCc2ccccc2)cc1Cl (configuration not stated)	3%	-5%	1%	?	13µM*
Cc1nn(Cc2c(Cl)cccc2Cl)c(C)c1NC(=O)c1cc(C(C)C)on1	5%	?	?	21µM*	18µM*
CC(=O)Nc1ccc(C(=O)CSc2ncn(-c3ccccc3)n2)cc1	2%	37%	-14%	-29%	-3%
Cc1ccc(OCCC(=O)OCC(=O)c2c(N)n(C)c(=O)n(C)c2=O)cc1	2%	.	.	-13%	5%
CCN(CC(=O)Nc1ccc(NC(C)=O)cc1)C(=O)CCCSc1nc2ccccc2[nH]1	.	.	.	-8%	-1%
COc1ccc(NC(=O)CSc2nc(-c3ccco3)cc(C(F)(F)F)n2)cc1	-3%	.	.	8.2µM*	?
Cn1cnc([N+](=O)[O-])c1S(=O)(=O)Oc1ccc(Cl)cc1	.	.	.	2.1µM*	0.65µM*
N#CCCN(C(=O)CSc1nc(-c2ccccc2)cn1N)c1ccc(F)cc1	-4%	22%	9%	-17%	0%
Cc1ccc(S(=O)(=O)N(C)CC(=O)NNC(=O)Cc2ccccc2F)cc1	0%	.	.	7%	-4%
C=CCn1c(C)cc(C(=O)COC(=O)c2ccc3c(c2)NC(=O)CS3)c1C	6%	7%	-30%	16µM*	?
C=C1C(=O)O[C@H]2[C@H]1CC/C(C)=C\CC[C@@]1(C)O[C@@H]21	.	.	.	2.7µM*	2.4µM*
CN(O)/C=c1/ccc2c(n1)C(=O)C=CC=2	19%[56.1 µM]	?	?	4.6µM*	4.6µM*
CCCCN(C)C1CCN(C(=S)Nc2ccc(OC)cc2)CC1	1%	1%	-13%	-2%	13%
CCOc1ccc(N/C=C/C(=O)c2ccccc2)c([N+](=O)[O-])c1	4%	7.1µM*	7.1µM*	?	?
COc1ccc(N2CCN(C(=O)C3CCCN(S(=O)(=O)c4ccc(F)cc4)C3)CC2)cc1 (configuration not stated)	6%	-38%	-9%	8.2µM*	10µM*
Cc1ccc(C)c(NC(=S)NCCSc2ccc(Cl)cc2)c1	9%	2.5µM*	5µM*	16µM*	21µM*
SMILES	TDP1 block	RORg inh	Gal4-VP16 FLuc	DT40 TDP1 no CPT	TDP1 cell CPT
Cc1c(NC(=S)SCc2ccccc2)c(=O)n(-c2ccccc2)n1C	-1%	?	-10%	23µM*	-14%
CCOc1ccccc1OCCOCCOc1c(Cl)cccc1Cl	-14%	34%	-6%	?	?
COc1cc(/C=C2\SC(N)=NC2=O)ccc1OCC(=O)Nc1ccc(C)cc1	-11%	-9%	-1%	1.5µM*	1.5µM*
CCCC1O[C@@H]2C[C@H]3[C@@H]4CCC5=CC(=O)C=C[C@]5(C)[C@H]4[C@@H](O)C[C@]3(C)[C@]2(C(=O)CO)O1 (some centres not stated)	6%	13µM*	4%	?	-3%
Cn1c(=O)c2c(-c3ccccc3)n3c(c2n(C)c1=O)C(c1ccccc1[N+](=O)[O-])Nc1ccccc1-3 (configuration not stated)	0%	.	.	-82%	23µM*
CCOC(=O)[C@]12CCCC=C1N(CCc1ccc(OC)c(OC)c1)C(=O)[C@H](CC(=O)N1CCN(C(=O)C3CC3)CC1)C2	.	.	.	-14%	-10%
CC(=O)Nc1n[nH]c(=S)s1	.	.	.	-32%	?
CCCNC(=O)c1cn(CC)c2cc(N3CCN(C)CC3)c(F)cc2c1=O	4%	0%	-1%	-2%	-2%
CSc1cc(-c2ccc(Cl)cc2)c(C(=O)NC(C)C)s1	2%	12%	-6%	12µM*	9.2µM*
COc1ccc(-c2nc3sc(CCNC(=O)C(=O)Nc4ccc(C)cc4C)c(C)n3n2)cc1	.	.	.	-12%	-10%
Cc1ccc(NC(=O)CO/N=C(\N)c2ccccc2)cc1C	0%	.	.	-14%	-4%
CSc1ccc(CNc2ncc(-c3cccc([N+](=O)[O-])c3)n2C)cc1	.	-21%	-10%	23µM*	16µM*
CCOC(=O)c1c(NC(=O)c2cc3ccccc3c(=O)o2)sc2c1CCC(C(C)(C)C)C2 (configuration not stated)	-2%	.	.	7%	9%
O=C(Nc1ccc2c(c1)OCO2)Nc1ccc(Cl)cc1Cl	-1%	17%	5%	?	?
COc1cccc([C@@H]2Oc3ccc(Br)cc3C[C@H]2OC(=O)NCCc2ccc(OC)c(OC)c2)c1	7%	?	5%	.	.
CCSc1ccc([C@@H]2[C@H]3C(=O)N(C)C(=O)[C@H]3[C@]3(C(=O)OC)CCCCN23)cc1	1%	.	.	16µM*	?
O=[N+]([O-])c1ccc(CN2CCN(Cc3c[nH]c4ccccc34)CC2)cc1	-3%	-10%	-4%	?	?
CN(C)c1ccc([N+](=O)[O-])cc1C(=O)O	1%	-31%	-4%	0%	11%
Cc1ccc(S(=O)(=O)CCC(=O)NC2CCCCC2)cc1	1%	.	.	15µM*	18µM*
COc1ccc(/C=N/NC(=O)CCSc2nc3ccccc3s2)cc1OC	7%	-14%	-3%	29µM*	13µM*
CC1(c2ccc3ccccc3c2)NC(=O)N(CC(=O)N2CCN(Cc3ccccc3)CC2)C1=O (configuration not stated)	0%	.	.	4.6µM*	8.2µM*

Screening data (PubChem)
